A549 tox-1 – counter-screen for Nrf2 inhibitors: cytotoxicity in A549 cells. A549 ARE-Fluc cells, CellTiter-Fluor viability, 18-24 h. Potency, µM (top dose mostly 46 µM), for inactives: at the highest dose activity change, negative = cytotoxicity, usual class: inhibitors. hit rate 0.16% among 390,000. AID 504648; further: potency means the concentration at half of the fitted maximal effect; on the % scale 0 is the no-effect control and ±100 the full control effect
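Cytotoxicity counterscreen: CellTiter-Fluor fluorescence was measured in A549 ARE_Fluc cells after 18-24 h of compound exposure in a concentration series. The subsequent BugLite luminescent read reports ARE-luciferase activity.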
IL-2 act – activators of IL-2 | IL-2 activation reporter assay, cell-based qHTS; stimulated with anti-CD3/CD4/CD28 beads; in transgenic mouse T cells | activation, % (series mostly up to about 46 µM) | hit rate 0.065% among 360,000 | AID 652025; in the data active means activation above about 50%; inconclusive means mostly about 30% to 49%; further: 0% is about no effect
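Screening format: compound pinned onto unstimulated transgenic mouse T cells, 60 min incubation, then anti-CD3/anti-CD4/anti-CD28 bead stimulation for 18 hours at 37 degrees C, followed by EGFP and DsRed detection.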
Nrf2 ARE act – activators of Nrf2 (ARE) signaling. hit rate 0.31% among 410,000. AREc32 ARE-luciferase reporter (MCF7-derived line), luminescence, 24 h. Potency, µM (doses to about 46.1 µM), without a hit: at the top dose activation, actives largely listed as activators; further: potency means the concentration at half of the fitted maximal effect; % of control where 0% means no effect; nearly all actives have a fitted effect of over 65% in size
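Nrf2 activation is followed as ARE-luciferase induction in the AREc32 line after one day of compound treatment; luminescence is read with Steady-Glo.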
Nrf2 block – Nrf2 pathway inhibition | A549 ARE-Fluc reporter, luciferase luminescence, 18-24 h | Potency, µM (top dose mostly 46 µM), for inactives: at the top dose activity change, negative = inhibition, hits mostly inhibitors | hit rate 2.1% among 360,000 | AID 504444; further: potency means the concentration at half of the fitted maximal effect; on the % scale 0 is the no-effect control and ±100 the full control effect; nearly all actives have a fitted effect of over 60% in size
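In this cell-based qHTS, ARE-driven firefly luciferase in A549 cells reports Nrf2 activity; the luminescent signal after BugLite lysis is the measured value, with a prior CellTiter-Fluor read for cell health.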
BRCA1 expr up – activators of BRCA1 expression; MCF7-BRCA1-FFLuc reporter, luminescence, 48 h; response scale: scaled: vehicle 0%, 10 µM genistein 100%; Potency, µM (highest dose often 46.1 µM), for inactives: at the highest dose activation, hits mostly activators; hit rate 1.1% among 380,000; AID 624202; further: potency means the concentration at half of the fitted maximal effect; nearly all actives have a fitted effect of over 80% in size
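Compounds are tested at multiple concentrations on MCF7 BRCA1-luciferase reporter cells seeded at 2000 per well; after 48 h, a single luminescence end-point is taken and curves fitted to the normalized data.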
p53 reactivation – mutant p53 re-activation in reporter cells | H1299 p53-A138V BP100-luciferase reporter, luminescence, 24 h | Potency, µM (highest dose often 92.2 µM), for inactives: at the top dose activity change, positive = activation, usual class: activators | hit rate 0.063% among 320,000; further: potency means the concentration at half of the fitted maximal effect; % of control where 0% means no effect; nearly all actives have a fitted effect of over 45% in size
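p53-null H1299 cells stably carrying temperature-sensitive p53-A138V and a BP100-luciferase reporter were pinned with compounds (4-point, 1:5 series) and held 24 hrs at 37 deg C. Luminescence was read 10 min after detection reagent.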
FLuc counter 3 – counter-screen for Nrf2 inhibitors: firefly luciferase enzyme inhibition | shares compounds with Nrf2 block | purified firefly luciferase, luminescence inhibition | Potency, µM (top dose mostly 57.5 µM), for inactives: top-dose activity change, negative = inhibition, usual class: inhibitors | hit rate 4% among 1,400; further: potency means the concentration at half of the fitted maximal effect; on the % scale 0 is the no-effect control and ±100 the full control effect; nearly all actives have a fitted effect of over 65% in size
Target sequence (P08659 whole entry, looked up): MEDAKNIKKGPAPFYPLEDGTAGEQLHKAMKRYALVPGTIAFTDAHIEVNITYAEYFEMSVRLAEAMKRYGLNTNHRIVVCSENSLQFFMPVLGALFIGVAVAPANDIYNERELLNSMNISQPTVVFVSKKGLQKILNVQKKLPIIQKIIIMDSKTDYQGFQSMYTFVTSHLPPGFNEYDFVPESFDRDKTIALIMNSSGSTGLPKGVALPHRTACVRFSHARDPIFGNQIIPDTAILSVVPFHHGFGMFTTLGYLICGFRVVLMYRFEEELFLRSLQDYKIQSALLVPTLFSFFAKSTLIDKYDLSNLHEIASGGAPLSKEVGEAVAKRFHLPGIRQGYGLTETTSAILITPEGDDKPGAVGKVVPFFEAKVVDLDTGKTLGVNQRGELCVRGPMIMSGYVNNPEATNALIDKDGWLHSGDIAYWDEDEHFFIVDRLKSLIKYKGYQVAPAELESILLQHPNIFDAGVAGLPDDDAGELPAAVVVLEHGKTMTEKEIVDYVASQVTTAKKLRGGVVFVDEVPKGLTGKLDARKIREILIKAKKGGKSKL
A549 tox-2 – toxic to A549 ARE-Fluc cells in Nrf2 counterscreen. A549 ARE-Fluc cells, cytotoxicity counterscreen. hit rate 2% among 1,400. shares compounds with Nrf2 block. Potency, µM (series often up to 46.1 µM), without a hit: at the highest dose activity change, negative = cytotoxicity, hits mostly inhibitors;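 further: potency means the concentration at half of the fitted maximal effect; cells exposed to compounds for 18 to 24 hours; on the % scale 0 is the no-effect control and ±100 the full control effect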
ARE-Fluc inh – reduces Nrf2 ARE reporter signal in A549 cells; shares compounds with Nrf2 block; A549 ARE-firefly luciferase reporter, luminescence; Potency, µM (doses to about 46.1 µM), for inactives: top-dose activity change, negative = inhibition, most hits filed as inhibitors; hit rate 74% among 1,400; AID 720524; further: potency means the concentration at half of the fitted maximal effect; on the % scale 0 is the no-effect control and ±100 the full control effect; nearly all actives have a fitted effect of over 65% in size
The depositor's hits bear a star; u = inconclusive; x = not tested or not shown; [ ] = remark or other dose. Most compounds without a hit are left out; they make up all but 3.2% or so of the library. Unless noted, the call rests on the fitted dose curve; in most records, active means well fitted curve in the direction sought with a large enough effect; inconclusive means small, poorly fitted or top-dose-only effect, or another doubt; inactive means no such curve, though single readings can be large; an effect the other way counts as inactive or inconclusive.

SMILES	A549 tox-1	IL-2 act	Nrf2 ARE act	Nrf2 block	BRCA1 expr up	p53 reactivation	FLuc counter 3	A549 tox-2	ARE-Fluc inh
COc1ccc(N2CCN(C(c3ccccc3F)c3sc4nc(-c5ccco5)nn4c3O)CC2)cc1 (centres undefined)	12.0%	x	-0.7%	x	x	x	x	x	x
Clc1ccc(-c2csc3ncnc(Sc4nnnn4C4CC4)c23)cc1	x	x	x	x	-78.5%	x	x	x	x
CC12CCC(=O)C=C1C(F)CC1C2C(O)CC2(C)C1CCC2(O)C(=O)CO (centres undefined)	4.0%	-0.7	1.8%	0.058µM*	-16.1%	x	0.3%	-4.6%	0.058µM*
COc1ccc(C(=O)NC(C(=O)N2CCN(C/C=C/c3ccccc3)CC2)C(C)C)cc1 (centres undefined)	x	-2.1	-1.1%	x	-11.2%	x	x	x	x
Cc1sc2ncn(CC(=O)N3CCN(c4ccc(F)cc4)CC3)c(=O)c2c1S(=O)(=O)N1CCCCC1	-2.6%	x	0.3%	4.6%[9.27 µM]	x	x	x	x	x
O=C(NC1CCCC1)c1cc(COc2ccc3ncccc3c2)on1	-9.2%	-5.2	0.2%	6.51µM*	-20.7%	1.7%	-17.3%	4.0%	3.66µM*
COc1ccc(/C=N\NC(=O)c2ccccc2Br)cc1COc1c(F)c(F)cc(F)c1F	u	-1.8	2.3%	5.17µM*	-82.6%	-12.2%	0.7%	-6.6%	u
O=C(CSc1cn(CC(=O)N2CCCCC2)c2ccccc12)Nc1ccc(C(F)(F)F)cc1	-0.1%	x	-0.8%	10.6%	x	x	x	x	x
O=[N+]([O-])c1ccc(CN2CCSCC2)cc1	0.7%	1.1	1.6%	u	-0.4%	0.7%	x	x	x
O=C(OCCOc1ccc(Cl)cc1)c1cc(S(=O)(=O)N2CCCCC2)ccc1N1CCOCC1	-13.9%	-0.8	3.6%	8.2µM*	-36.0%	x	4.0%	-10.3%	8.2µM*
O=C(Nc1nc(-c2ccc(Cl)cc2Cl)cs1)C1CCCO1 (centres undefined)	-18.7%	-0.7	2.3%	u	0.9%	9.5%	x	x	x
C=C(C)C1CC=C(C)C(=NNC(=O)c2ccncc2)C1 (centres undefined)	0.5%	-0.1	4.5%	-2.6%	-23.6%	x	x	x	x
COc1ccc2c(c1)N(C)/C(=C/c1cccc[n+]1C)S2	16.4µM*	21.7	3.1%	3.26µM*	-41.2%	24.9%	-1.1%	u	4.11µM*
CCOc1ccc(-n2c(-c3ccc(OC)cc3)c[n+]3c2CCCCC3)cc1	u	-5.3	3.6%	2.59µM*	-73.5%	-12.2%	1.5%	-19.2%	3.66µM*
N#Cc1cccc(NC(=O)CNc2cccc(S(=O)(=O)N3CCCC3)c2)c1	u	-3.8	3.8%	7.31µM*	-42.9%	-8.4%	2.3%	-7.0%	u
Cc1cccc(-n2c(C)cc(C(=O)NC3CCCCC3)c2C)c1	-22.3%	-1.6	u	-21.0%	u	u	x	x	x
O=C(CCCc1nc(-c2ccc(Cl)cc2)no1)NC1CCCC1	-17.5%	-4.4	-0.5%	4.11µM*	-40.2%	-4.0%	1.9%	-3.6%	5.17µM*
O=C(CC1C(=O)NCCN1CC1CCCCC1)NCc1ccccc1Cl (centres undefined)	-0.9%	-1.8	0.3%	0.3%	-26.2%	-6.5%	x	x	x
COc1ccc(-c2csc(NC(=O)CS(=O)(=O)c3ccccc3)n2)cc1OC	x	-2.2	-0.1%	x	5.3%	x	x	x	x
Cc1ncnc2nc[nH]c12	x	x	x	x	x	x	-2.1%	-28.1%	5.8µM*
